{"source": "PubChem BioAssay (NCI)", "note": "Compounds without any hit were thinned out: in the full panel of roughly 83,000, 20% have a hit.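 Cell lines were cultured in 96-well plates, exposed to a single compound concentration, and assessed for percent growth 48 hours later.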 A number with no mark means an inactive call. Calls of active or inactive are those of the source. How the source made its calls: active means growth percent below 10; inactive means the rest.", "data": [{"tested_on": "HL-60(TB) leukemia", "test": "NCI-60 one-dose screen, 48 h (100 = growth as untreated, 0 = no growth, -100 = all killed)", "conditions": "10 µM unless noted", "values": [{"smiles": "Oc1cncc(-c2ccc3ncnc(N4CCc5cc(F)c(Cl)cc54)c3c2)c1", "growth": "84.7%"}, {"smiles": "Cc1cc(=O)oc2cc(OCC(O)CNN3C(=O)c4cccc5c(N6CCN(C)CC6)ccc(c45)C3=O)ccc12", "note": "(stereo not drawn)", "growth": "113%"}, {"smiles": "Cc1nc(Nc2ncc(C(=O)Nc3c(C)cccc3Cl)s2)cc(N2CCN(CCCNC(=O)COc3ccc(C4CCC(=O)NC4=O)cc3)CC2)n1", "note": "(stereo not drawn)", "growth": "76.3%"}, {"smiles": "C=CC(=O)Nc1ccc(C(=O)/C=C/c2ccc(N(C)CCF)cc2)c(O)c1", "growth": "-32.2% (active)"}, {"smiles": "Cc1cccc(NCC(=O)N2CCN(c3ncnc4c3cnn4-c3ccccc3)CC2)c1", "growth": "60.2%"}, {"smiles": "Cc1nc2c(cnn2-c2ccccc2)c(=O)n1-c1ccc(NC(=O)c2ccc(F)cc2)cc1", "growth": "42.5%"}, {"smiles": "O=C(N/N=C/c1c[nH]c2ccccc12)Nc1ccc(F)c(Cl)c1", "growth": "15.9%"}, {"smiles": "COc1nc(N)ncc1-c1ccc2ncnc(N3CCc4cc(F)c(Cl)cc43)c2c1", "growth": "47%"}, {"smiles": "C=C1CC[C@@H]2[C@]3(C)COC(c4cn[nH]c4-c4cccc(Br)c4)O[C@@H]3CC[C@@]2(C)[C@@H]1C/C=C1/C(=O)OCC1O", "note": "(stereo partly drawn)", "growth": "-16.3% (active)"}, {"smiles": "O=C(Nc1ccc(Cl)c(C(F)(F)F)c1)c1cncc(C#Cc2cnc3ccc(N4CCOCC4)nn23)c1", "growth": "-21.7% (active)"}, {"smiles": "CN1CCN(Cc2ccc(NC(=O)c3cncc(C#Cc4cnc5ccc(N[C@H]6CCOC6)nn45)c3)cc2C(F)(F)F)CC1", "growth": "-54.4% (active)"}, {"smiles": "COc1ccc(-c2nc(Nc3ccccc3S(N)(=O)=O)c3ccccc3n2)cc1", "growth": "88.5%"}, {"smiles": "CCCN(CCC)S(=O)(=O)c1ccc(C(=O)O)cc1.CCCN(CCC)S(=O)(=O)c1ccc(C(=O)O)cc1.[Cl][Pt+2][Cl].[NH2-].[NH2-]", "growth": "-2.97% (active)"}, {"smiles": "Cc1cc(Cl)ccc1NC(=O)Nc1ccc(-c2ccc3c(c2)NC(=O)/C3=C\\c2ccc[nH]2)cc1", "growth": "78.9%"}, {"smiles": "COc1c2c(cc3c1C(CCc1ccccc1)N(C)CC3)OCO2", "note": "(stereo not drawn)", "growth": "-28.3% (active)"}, {"smiles": "COc1ccc(C2OC[C@@]3(C)C4CC[C@]5(C)C(CC=C6C7CC(C)(C)CC[C@]7(C(=O)O)CC[C@]65C)[C@@]4(C)C[C@@H](O)[C@@H]3O2)cc1", "note": "(stereo partly drawn)", "growth": "46.9%"}, {"smiles": "O=C1CCC(N2Cc3c(NCc4ccc(-c5ccccc5)cc4)cccc3C2=O)C(=O)N1", "note": "(stereo not drawn)", "growth": "10.7%"}, {"smiles": "O=C(NN1C(=O)/C(=C/C=C/c2ccc([N+](=O)[O-])o2)SC1=S)c1cccc(O)c1", "growth": "-2.32% (active)"}, {"smiles": "N#CC1=C(c2cccs2)Nc2c(c(-c3ccccc3)nn2-c2ccccc2)C12C(=O)Nc1ccc(Cl)cc12", "note": "(stereo not drawn)", "growth": "-4.48% (active)"}, {"smiles": "NC1=NC(c2ccccc2Cl)N=C(Nc2nn[nH]n2)N1", "note": "(stereo not drawn)", "growth": "110%"}, {"smiles": "COc1cc(/C=C2\\C(=N)N=C(SCc3nc4ccccc4[nH]3)NC2=O)ccc1O", "growth": "83.7%"}, {"smiles": "Cn1nc(C(F)(F)F)cc1-c1cc(Cl)c(COc2ccc(Cl)cc2)c(-c2ccc(Cl)c(C(F)(F)F)c2)c1O", "growth": "-22.5% (active)"}, {"smiles": "COc1ccc2[nH]c(O)c(N=Nc3nc(-c4ccc(Cl)cc4)cs3)c2c1", "growth": "58%"}, {"smiles": "O=C(CSc1nnc(-c2ccc(-c3nc4ccccc4[nH]3)cc2)o1)Nc1ccc(Cl)cc1", "growth": "37.6%"}, {"smiles": "CCOc1ccc(-c2c(C#N)c(-c3ccc(Cl)cc3)nc3n[nH]c(-c4ccc(Cl)cc4)c23)cc1OC", "growth": "4.06% (active)"}, {"smiles": "S=C(Nc1ccc(OCc2nc3ccc(Cl)cc3[nH]2)cc1)NC1CCCCC1", "growth": "-37.1% (active)"}, {"smiles": "CC12CC[C@@H]3[C@]4(C)COC(c5cn[nH]c5-c5ccc(Br)cc5)O[C@@H]4CC[C@@]3(C)[C@@H]1CC(C1=CCOC1=O)O2", "note": "(stereo partly drawn)", "growth": "27.2%"}, {"smiles": "CCOC(=O)c1c(CSc2ccccc2)n(C)c2cc(CN(C)C)c(O)c(CN(C)C)c12", "growth": "52.2%"}, {"smiles": "CCCn1c(=O)c2[nH]c(-c3ccc(OCc4nc5ccc(C(F)(F)F)cc5[nH]4)cc3)nc2n(CCC)c1=O", "growth": "55.9%"}, {"smiles": "C/C(=N\\Nc1ccc(S(N)(=O)=O)cc1)c1cnn(-c2cc(=O)[nH]c3ccc(Br)cc23)c1C", "growth": "84.7%"}, {"smiles": "Clc1ccc2c(NCCNC34CC5CC(CC(C5)C3)C4)ccnc2c1", "growth": "-53.1% (active)"}, {"smiles": "COC(=O)C(Cc1ccc(O)c(O)c1)NC(=O)C(CSC/C=C(\\C)CCCC(C)CCCC(C)CCCC(C)C)NC(C)=O", "note": "(stereo not drawn)", "growth": "-22.9% (active)"}, {"smiles": "C#CCCCNCCNc1ccnc2cc(Cl)ccc12", "growth": "46.8%"}]}]}
